About 2,000 (36%) of roughly 5,500 compounds were called active. Not shown: some 18% with an inconclusive outcome. Cut-off read from the data, not from the text of the source: active = normalized growth mostly below about 0.91 (no sharp cut-off); inconclusive = no clear call, values can overlap the other calls; inactive = mostly above about 0.92. This is one part of the list.
Assay: chemical genetic growth profiling, strain panel (AID 1159580);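 note: tested at 20 µM; growth read once vehicle control cultures reached saturation at 30 °C; 1 = growth at the plate median or of vehicle wells; lower values mean less growth of the strain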
Settings: growth OD
[1] = S. cerevisiae deletion strains, locus YHR030C, strain SLT2, active compounds read low

Measured: normalized growth

O=C(O)CSCCOc1ccccc1
inactive: S. cerevisiae deletion strains, locus YAL013W, strain DEP1, active compounds read low 1.01 | S. cerevisiae deletion strains, locus YBR229C, strain ROT2, active compounds read low 1.01 | S. cerevisiae deletion strains, locus YCL061C, strain MRC1, active compounds read low 1 | S. cerevisiae deletion strains, locus YDL101C, strain DUN1, active compounds read low 0.997 | S. cerevisiae deletion strains, locus YDL134C, strain PPH21, active compounds read low 1.03 | S. cerevisiae deletion strains, locus YDR150W, strain NUM1, active compounds read low 0.932 | S. cerevisiae deletion strains, locus YEL061C, strain CIN8, active compounds read low 1.01 | S. cerevisiae deletion strains, locus YGR078C, strain PAC10, active compounds read low 1 | [1] 1.07 | S. cerevisiae deletion strains, locus YHR087W, strain rtc3, active compounds read low 0.998 | S. cerevisiae deletion strains, locus YJR043C, strain POL32, active compounds read low 1.01 | S. cerevisiae deletion strains, locus YJR075W, strain HOC1, active compounds read low 1.02 | S. cerevisiae deletion strains, locus YKL190W, strain CNB1, active compounds read low 1.01 | S. cerevisiae deletion strains, locus YLR039C, strain RIC1, active compounds read low 1.04 | S. cerevisiae deletion strains, locus YLR058C, strain SHM2 (second series), active compounds read low 1.01 | S. cerevisiae deletion strains, locus YLR085C, strain ARP6, active compounds read low 0.997 | S. cerevisiae deletion strains, locus YLR262C, strain YPT6, active compounds read low 1.05 | S. cerevisiae deletion strains, locus YML094W, strain GIM5, active compounds read low 1.01 | S. cerevisiae deletion strains, locus YMR219W, strain ESC1, active compounds read low 1 | S. cerevisiae deletion strains, locus YMR263W, strain SAP30, active compounds read low 1.01 | S. cerevisiae deletion strains, locus YMR307W, strain GAS1, active compounds read low 1.05 | S. cerevisiae deletion strains, locus YNL153C, strain GIM3, active compounds read low 1 | S. cerevisiae deletion strains, locus YNL298W, strain CLA4 (second series), active compounds read low 1.02 | S. cerevisiae deletion strains, locus YNL322C, strain KRE1, active compounds read low 0.997 | S. cerevisiae deletion strains, locus YNR030W, strain Alg12, active compounds read low 1.02 | S. cerevisiae deletion strains, locus YPL055C, strain LGE1, active compounds read low 1.09 | S. cerevisiae deletion strains, locus YPL241C, strain CIN2, active compounds read low 0.994 | S. cerevisiae deletion strains, locus YPR135W, strain CTF4, active compounds read low 1.17 | S. cerevisiae strains, strain wild type, active compounds read low 1.02

C[N+](C)(CCOc1ccccc1)Cc1ccccc1
inactive: [1] 0.888 | S. cerevisiae deletion strains, locus YOR231W, strain MKK1, active compounds read low 0.887
active: S. cerevisiae deletion strains, locus YHR079C, strain IRE1, active compounds read low 0.844 | S. cerevisiae deletion strains, locus YJL095W, strain BCK1, active compounds read low 0.869 | S. cerevisiae deletion strains, locus YJR066W, strain TOR1, active compounds read low 0.799 | S. cerevisiae deletion strains, locus YLR113W, strain HOG1, active compounds read low 0.805 | S. cerevisiae deletion strains, locus YNL183C, strain NPR1, active compounds read low 0.788 | S. cerevisiae deletion strains, locus YPL256C, strain CLN2, active compounds read low 0.812

From PubChem BioAssay AID1159580 (chemical genetic matrix, 2015)
